For eight compounds, max response, Potency and outcome results are on record in PubChem BioAssay (NCATS).

“And” between values parts separate entries of the source, which are not always exact repeats. Equal entries are not always repeated. Results filed as inconclusive are left out. A number with no mark means an inactive call. The source made the active and inactive calls. Calls follow the shape of the dose curve; as a rule, active = well fitted curve in the direction sought with a large enough effect; inconclusive = small, poorly fitted or top-dose-only effect, or another doubt; inactive = no such curve, though single readings can be large; an effect the other way counts as inactive or inconclusive.

One experiment relates to CRL-7250. Kind of experiment: Cytotoxic Profiling of Annotated Libraries Using Quantitative High-Throughput Screening (AID 1296008). Also: nearly all actives have a fitted effect of over 60% in size. Also: potency is read from the fitted curve at half-maximal effect. Conditions: Five cell lines viability, CellTiter-Glo ATP luminescence, 48-72 h; max response: active compounds read low. Put shortly: (§1)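 Cells exposed to compounds for 48 or 72 hr at 37 degrees Celsius. Viability read as ATP-coupled luminescence with CellTiter-Glo after 10 min at room temperature.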

For a further experiment, the system named is HEK293. Described as above. Conditions: Five cell lines viability, CellTiter-Glo ATP luminescence, 48-72 h; max response: active compounds read low. Put shortly: as §1
The test system of a further experiment is HaCat. Described as above. Conditions: Five cell lines viability, CellTiter-Glo ATP luminescence, 48-72 h; max response: active compounds read low. The procedure, abridged: as §1
(In general: ATP-based viability assays read luminescence as a measure of living cells.)

In the next experiment the test system is KB-3-1. Described as above. Conditions: Five cell lines viability, CellTiter-Glo ATP luminescence, 48-72 h; max response: active compounds read low. The procedure, abridged: as §1
The test system of experiment [1] is NIH3T3. The description is as above. Conditions: Five cell lines viability, CellTiter-Glo ATP luminescence, 48-72 h; max response: active compounds read low. The procedure, abridged: as §1
The next experiment has as its system MCC-13. Kind of experiment: qHTS assay to identify novel small-molecules to repurpose for Merkel cell carcinoma treatment (AID 1296009). Also: nearly all actives have a fitted effect of over 60% in size. Also: potency is read from the fitted curve at half-maximal effect. Conditions: MCC and control cell lines, CellTiter-Glo viability, 72 h; series mostly up to 46 µM. Put shortly: (§2)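 Cells were treated for 72 hr at 37 degree celsius with compounds in 8- or 11-point dose response. Viability was read by CellTiter-Glo luminescence, normalized to no-cell (cytotoxicity) and DMSO controls.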
(qHTS replaces the single test concentration by a dilution series.)

The next experiment relates to MCC-26. The description is as above. Conditions: MCC and control cell lines, CellTiter-Glo viability, 72 h; series mostly up to 46 µM. Put shortly:
as §2

In the next experiment the test system is MKL-1. Described as above. Conditions: MCC and control cell lines, CellTiter-Glo viability, 72 h; series mostly up to 46 µM. Put shortly:
as §2

The next experiment concerns UISO. The description is as above. Conditions: MCC and control cell lines, CellTiter-Glo viability, 72 h; series mostly up to 46 µM. Put shortly: as §2
A further experiment has as its system WaGa. The experiment is described as above. Conditions: MCC and control cell lines, CellTiter-Glo viability, 72 h; series mostly up to 46 µM. The procedure, abridged:
as §2

The subject of the next experiment is C33A. In words: Primary qHTS to identify gynecologic anti-cancer compounds using libraries of approved drugs and bioactive compounds (AID 1345084). Also: nearly all actives have a fitted effect of over 55% in size. Conditions: Gynecologic cancer cell panel viability, ATPlite luminescence, 48 h; series mostly up to 57.5 µM. Put shortly: (§3)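 Five-point cytotoxicity, 48 h drug exposure at 37 C, 5% CO2, on cells seeded 16 h beforehand. ATP content read by ATPlite luminescence.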

Another experiment has as its system CAOV3. The description is as above. Conditions: Gynecologic cancer cell panel viability, ATPlite luminescence, 48 h; series mostly up to 57.5 µM. The procedure, abridged: as §3
A further experiment relates to CASKI. The experiment is described as above. Conditions: Gynecologic cancer cell panel viability, ATPlite luminescence, 48 h; series mostly up to 57.5 µM. Put shortly:
as §3

The next experiment concerns HEK293T. In words: qHTS assay to identify novel small-molecules to repurpose for Merkel cell carcinoma treatment (AID 1296009). Also: nearly all actives have a fitted effect of over 60% in size. Also: potency is read from the fitted curve at half-maximal effect. Conditions: MCC and control cell lines, CellTiter-Glo viability, 72 h; at 44.8 µM (top of the series). Put shortly: as §2
For a further experiment, the system named is MKL-2. Described as above. Conditions: MCC and control cell lines, CellTiter-Glo viability, 72 h; series mostly up to 46 µM. The procedure, abridged: as §2
Experiment [2] has as its system NIH3T3. The experiment is described as above. Conditions: MCC and control cell lines, CellTiter-Glo viability, 72 h; at 44.8 µM (top of the series) unless noted. Put shortly:
as §2
% is scaled to controls: 0 for no effect and ±100 for the full control effect.

`CC1(C)CCC(CN2CCN(c3ccc(C(=O)NS(=O)(=O)c4ccc(NCC5CCOCC5)c([N+](=O)[O-])c4)c(Oc4cnc5[nH]ccc5c4)c3)CC2)=C(c2ccc(Cl)cc2)C1`: the max response is -2.21% and -9.69% with CRL-7250; -5.37% and -6.15% in the experiment with HEK293; -24.1% and -27.2% with HaCat; 0.966% in the experiment with KB-3-1; -21% and 4.74% in the experiment on NIH3T3 [1]. In addition, the Potency result with MCC-13, in the experiment with MCC-26, in the experiment on MKL-1, with UISO, in the experiment on WaGa and in the experiment with C33A was “inactive” each time. Moreover, the Potency entry with CAOV3 and in the experiment with CASKI was “inactive” each time.

Take `O=C(CCc1ccc(O)cc1)c1c(O)cc(O)cc1O[C@@H]1O[C@H](CO)[C@H](O)[C@H](O)[C@H]1O`: the max response in the experiment with CRL-7250 was -9.67%; in the experiment on HEK293, 1.98%; in the experiment on HaCat, -1.37%; in the experiment on KB-3-1, 1.32%; in the experiment with NIH3T3 [1], -7.96%. In addition, the Potency entry with MCC-13, in the experiment with MCC-26, in the experiment with MKL-1, with UISO and in the experiment with WaGa was “inactive” in each case.

Regarding `O=C(OCC#CCSc1nnc(-c2cccc3ccccc23)o1)c1cc2ccccc2s1`, the max response in the experiment with CRL-7250 is 3.01%; with HaCat, -10.9%; with KB-3-1 it was -5.32%. The compound was called inactive in the experiment with HEK293, in the experiment on NIH3T3 [1], with HEK293T and in the experiment on NIH3T3 [2]. For the same compound, the Potency result in the experiment with MCC-13, in the experiment with MCC-26, in the experiment with MKL-1, in the experiment with MKL-2, in the experiment on UISO and with WaGa was “inactive” in each case.

Consider `CN1CCN(CCOc2cc(OC3CCOCC3)c3c(Nc4c(Cl)ccc5c4OCO5)ncnc3c2)CC1`, for which the Potency with CRL-7250 was 10.3 µM (active); in the experiment with HEK293 it was 26.4 µM (active) and 16.4 µM (active); in the experiment on HaCat, 3.32 µM (active) and 366 nM (active); with NIH3T3 [1] it was 1.66 µM (active) and 651 nM (active). In the experiment on KB-3-1, the max response is 2.81% and -8.03%. In addition, the Potency entry in the experiment on MKL-1, in the experiment with MKL-2, with UISO and with WaGa was “inactive” in each case.

`CC#CCn1c(N2CCC[C@@H](N)C2)nc2c1c(=O)n(Cc1nc(C)c3ccccc3n1)c(=O)n2C`: the max response in the experiment on CRL-7250 was 0.558%; with HEK293 it was -21.1%; with HaCat it was 3.66%; in the experiment on KB-3-1, -0.824%. For the same compound, the outcome with NIH3T3 [1] and in the experiment on NIH3T3 [2] was inactive. The Potency result with MCC-13, in the experiment on MCC-26, with MKL-1, in the experiment on MKL-2, with UISO and in the experiment with WaGa was “inactive” in each case.

Consider `CCOC(CN1C(=O)[C@](CC(=O)Nc2ccc(C)cc2)(NC(=O)Nc2ccc(C)cc2)c2ccccc21)OCC`, for which the max response is 2.73% in the experiment with CRL-7250; -3.95% in the experiment with HEK293; -19.2% in the experiment on HaCat; -11% in the experiment with KB-3-1; -3.18% in the experiment with NIH3T3 [1]. Further, the Potency entry in the experiment on MCC-13, in the experiment on MCC-26, in the experiment on MKL-1, in the experiment with UISO and in the experiment with WaGa was “inactive” throughout.

As for `COc1ccc(-c2nc(N3CCOCC3)c3sc(CN(C)c4ncc(C(=O)NO)cn4)cc3n2)cn1`, the Potency is 0.059 µM (active) in the experiment with CRL-7250; 16.6 nM (active) in the experiment with HEK293; 148 nM (active) in the experiment on HaCat; 26.4 nM (active) in the experiment with KB-3-1; 118 nM (active) in the experiment on NIH3T3 [1]; 66.2 nM (active) in the experiment on MCC-13. In addition, the values for the Potency in the experiment on MCC-26, in the experiment on UISO and in the experiment with WaGa were 52.6 nM (active), 23.5 nM (active) and 2.6 nM (active), respectively.

Regarding `O=c1cc(CN2CCOCC2)occ1OCCCCCSc1ccnc2cc(C(F)(F)F)ccc12`, the Potency in the experiment on CRL-7250 is 11.8 µM (active) and 9.2 µM (active); in the experiment with HEK293, 8.33 µM (active) and 4.11 µM (active). The max response with HaCat was -9.94%; in the experiment with KB-3-1, -24.2%; with NIH3T3 [1], 0.796%. Moreover, the Potency result with MCC-13, in the experiment with MCC-26, in the experiment on MKL-1 and with MKL-2 was “inactive” throughout.
